Source: the supplement of paper PMC11732987, “Enantioselective OTUD7B fragment discovery through chemoproteomics screening and high-throughput optimisation” (Communications Chemistry, 2025)

Experiments:
Experiment in all cases: log2 ratio of Biotin-Ahx-Ub-VS probe labelling (fragment/DMSO); higher = less target engagement (more negative = stronger competition), active = hit call of the paper (q ≤ 0.05, log2 ratio ≤ -1)
Settings in all cases: compound concentration: 200 uM; treatment time: 3 h
USP42 = target: T1, USP42 (UniProt Q9H9J4)
T1 sequence (whole entry): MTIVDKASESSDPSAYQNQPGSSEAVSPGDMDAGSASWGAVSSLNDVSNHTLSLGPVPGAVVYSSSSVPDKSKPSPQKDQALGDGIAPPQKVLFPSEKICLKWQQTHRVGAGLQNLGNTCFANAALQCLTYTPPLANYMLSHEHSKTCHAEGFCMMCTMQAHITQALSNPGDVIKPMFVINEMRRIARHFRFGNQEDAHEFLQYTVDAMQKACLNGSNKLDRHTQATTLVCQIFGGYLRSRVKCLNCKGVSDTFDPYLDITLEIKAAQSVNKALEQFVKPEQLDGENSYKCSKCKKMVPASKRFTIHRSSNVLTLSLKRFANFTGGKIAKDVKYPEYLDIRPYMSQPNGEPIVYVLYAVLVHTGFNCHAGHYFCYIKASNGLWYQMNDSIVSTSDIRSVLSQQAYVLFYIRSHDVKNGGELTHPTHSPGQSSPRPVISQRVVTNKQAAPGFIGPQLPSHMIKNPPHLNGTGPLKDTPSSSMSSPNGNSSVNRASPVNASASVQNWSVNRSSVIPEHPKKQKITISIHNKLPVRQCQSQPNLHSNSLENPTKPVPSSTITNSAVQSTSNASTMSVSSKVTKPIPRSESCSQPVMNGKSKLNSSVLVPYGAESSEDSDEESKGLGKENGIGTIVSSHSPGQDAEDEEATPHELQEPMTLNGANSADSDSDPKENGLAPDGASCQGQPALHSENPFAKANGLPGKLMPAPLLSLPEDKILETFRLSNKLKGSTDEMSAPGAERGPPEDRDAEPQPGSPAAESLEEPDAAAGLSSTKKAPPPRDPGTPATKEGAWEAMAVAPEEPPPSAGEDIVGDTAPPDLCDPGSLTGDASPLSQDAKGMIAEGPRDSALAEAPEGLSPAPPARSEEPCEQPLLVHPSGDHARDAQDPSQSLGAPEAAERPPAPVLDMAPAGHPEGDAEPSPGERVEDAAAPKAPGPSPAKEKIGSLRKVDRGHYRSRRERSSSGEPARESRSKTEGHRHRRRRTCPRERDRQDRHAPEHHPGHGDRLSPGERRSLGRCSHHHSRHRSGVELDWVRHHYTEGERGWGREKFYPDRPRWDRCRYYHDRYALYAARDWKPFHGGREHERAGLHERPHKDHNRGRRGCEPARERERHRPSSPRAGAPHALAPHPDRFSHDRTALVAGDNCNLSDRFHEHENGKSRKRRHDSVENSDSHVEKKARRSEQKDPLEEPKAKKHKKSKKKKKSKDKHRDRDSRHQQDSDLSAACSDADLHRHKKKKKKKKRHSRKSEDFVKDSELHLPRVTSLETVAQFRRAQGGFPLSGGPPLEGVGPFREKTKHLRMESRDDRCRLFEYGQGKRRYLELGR
In short: (§1)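 Labelled DUBs from HEK293T lysate were NeutrAvidin-enriched, digested with LysC and trypsin, and run by diaPASEF LC-MS/MS. Before that, each 495 µg sample in Tris/CHAPS/IGEPAL buffer with protease inhibitors was treated in triplicate with fragment at 200 µM or vehicle for 3 h, then with Biotin-Ahx-Ub-VS at 0.5 µM final for 1 h. Values are average log2 ratios of fragment over vehicle by unpaired t-test, based on global-median-normalised Spectronaut label-free quantities from proteins with ≥2 unique peptides.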

USP46 = USP46 (UniProt P62068)
In short: as §1

USP47 = target: T2, USP47 (UniProt Q96K76)
T2 sequence (whole entry): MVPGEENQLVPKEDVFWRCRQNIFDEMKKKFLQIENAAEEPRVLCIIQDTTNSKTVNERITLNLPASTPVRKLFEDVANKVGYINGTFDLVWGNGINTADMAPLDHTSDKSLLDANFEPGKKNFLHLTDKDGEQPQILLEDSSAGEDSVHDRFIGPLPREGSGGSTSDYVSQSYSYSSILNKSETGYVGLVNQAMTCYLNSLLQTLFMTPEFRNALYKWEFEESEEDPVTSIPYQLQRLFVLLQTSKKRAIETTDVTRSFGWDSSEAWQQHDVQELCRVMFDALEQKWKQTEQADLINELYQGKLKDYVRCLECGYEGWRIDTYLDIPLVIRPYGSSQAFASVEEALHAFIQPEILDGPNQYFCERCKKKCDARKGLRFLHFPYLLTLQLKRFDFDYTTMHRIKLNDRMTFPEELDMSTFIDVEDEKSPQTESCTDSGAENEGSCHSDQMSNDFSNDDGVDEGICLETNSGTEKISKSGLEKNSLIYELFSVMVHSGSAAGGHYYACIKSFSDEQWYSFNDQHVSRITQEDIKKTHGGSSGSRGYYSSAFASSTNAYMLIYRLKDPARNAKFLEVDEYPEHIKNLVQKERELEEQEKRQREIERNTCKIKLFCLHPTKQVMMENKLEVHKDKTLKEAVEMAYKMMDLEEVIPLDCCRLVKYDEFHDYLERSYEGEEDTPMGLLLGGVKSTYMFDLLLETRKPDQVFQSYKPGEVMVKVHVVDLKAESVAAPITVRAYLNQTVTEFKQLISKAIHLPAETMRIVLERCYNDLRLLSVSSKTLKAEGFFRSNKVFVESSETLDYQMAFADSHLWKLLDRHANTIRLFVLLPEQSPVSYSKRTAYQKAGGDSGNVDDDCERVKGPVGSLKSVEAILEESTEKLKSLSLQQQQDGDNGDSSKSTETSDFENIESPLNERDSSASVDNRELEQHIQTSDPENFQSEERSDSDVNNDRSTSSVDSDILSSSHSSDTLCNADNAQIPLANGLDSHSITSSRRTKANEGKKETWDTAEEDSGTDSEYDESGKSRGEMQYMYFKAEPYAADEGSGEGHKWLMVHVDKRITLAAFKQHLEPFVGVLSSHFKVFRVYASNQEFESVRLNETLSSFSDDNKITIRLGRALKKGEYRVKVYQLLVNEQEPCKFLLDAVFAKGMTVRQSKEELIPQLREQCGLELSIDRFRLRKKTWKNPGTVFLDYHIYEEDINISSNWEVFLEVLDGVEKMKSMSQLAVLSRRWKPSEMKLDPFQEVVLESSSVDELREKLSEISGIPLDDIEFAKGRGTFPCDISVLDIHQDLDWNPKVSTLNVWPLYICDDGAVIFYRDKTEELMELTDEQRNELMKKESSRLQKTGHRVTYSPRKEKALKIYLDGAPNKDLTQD
In short: as §1

USP48 = target: T3, USP48 (UniProt Q86UV5)
T3 sequence (whole entry): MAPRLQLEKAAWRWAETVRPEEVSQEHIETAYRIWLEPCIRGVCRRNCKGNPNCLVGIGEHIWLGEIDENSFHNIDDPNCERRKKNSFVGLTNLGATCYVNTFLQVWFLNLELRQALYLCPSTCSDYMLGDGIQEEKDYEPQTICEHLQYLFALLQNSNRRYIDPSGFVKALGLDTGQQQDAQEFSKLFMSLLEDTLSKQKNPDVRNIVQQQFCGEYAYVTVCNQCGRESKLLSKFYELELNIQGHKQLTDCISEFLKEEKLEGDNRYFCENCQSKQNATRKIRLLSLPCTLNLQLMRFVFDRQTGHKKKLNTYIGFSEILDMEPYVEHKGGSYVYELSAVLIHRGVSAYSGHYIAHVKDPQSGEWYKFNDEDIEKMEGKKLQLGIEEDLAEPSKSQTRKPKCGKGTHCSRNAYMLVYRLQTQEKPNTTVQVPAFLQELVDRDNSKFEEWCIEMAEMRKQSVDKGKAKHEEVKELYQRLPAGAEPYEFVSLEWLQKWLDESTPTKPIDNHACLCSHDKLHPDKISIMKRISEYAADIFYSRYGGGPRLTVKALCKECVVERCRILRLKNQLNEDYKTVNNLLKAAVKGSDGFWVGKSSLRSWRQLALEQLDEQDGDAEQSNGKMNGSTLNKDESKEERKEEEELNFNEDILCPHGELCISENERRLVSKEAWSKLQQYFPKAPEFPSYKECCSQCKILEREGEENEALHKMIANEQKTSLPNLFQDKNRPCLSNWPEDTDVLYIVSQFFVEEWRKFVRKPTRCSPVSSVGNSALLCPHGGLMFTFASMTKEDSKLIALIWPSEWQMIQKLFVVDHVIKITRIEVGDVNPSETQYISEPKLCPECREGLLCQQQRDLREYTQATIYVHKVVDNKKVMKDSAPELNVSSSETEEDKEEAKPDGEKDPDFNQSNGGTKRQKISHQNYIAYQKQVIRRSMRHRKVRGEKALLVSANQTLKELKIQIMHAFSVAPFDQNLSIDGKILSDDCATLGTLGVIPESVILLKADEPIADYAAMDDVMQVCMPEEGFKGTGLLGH
In short: as §1

USP5 = target: T4, USP5 (UniProt P45974)
T4 sequence (whole entry): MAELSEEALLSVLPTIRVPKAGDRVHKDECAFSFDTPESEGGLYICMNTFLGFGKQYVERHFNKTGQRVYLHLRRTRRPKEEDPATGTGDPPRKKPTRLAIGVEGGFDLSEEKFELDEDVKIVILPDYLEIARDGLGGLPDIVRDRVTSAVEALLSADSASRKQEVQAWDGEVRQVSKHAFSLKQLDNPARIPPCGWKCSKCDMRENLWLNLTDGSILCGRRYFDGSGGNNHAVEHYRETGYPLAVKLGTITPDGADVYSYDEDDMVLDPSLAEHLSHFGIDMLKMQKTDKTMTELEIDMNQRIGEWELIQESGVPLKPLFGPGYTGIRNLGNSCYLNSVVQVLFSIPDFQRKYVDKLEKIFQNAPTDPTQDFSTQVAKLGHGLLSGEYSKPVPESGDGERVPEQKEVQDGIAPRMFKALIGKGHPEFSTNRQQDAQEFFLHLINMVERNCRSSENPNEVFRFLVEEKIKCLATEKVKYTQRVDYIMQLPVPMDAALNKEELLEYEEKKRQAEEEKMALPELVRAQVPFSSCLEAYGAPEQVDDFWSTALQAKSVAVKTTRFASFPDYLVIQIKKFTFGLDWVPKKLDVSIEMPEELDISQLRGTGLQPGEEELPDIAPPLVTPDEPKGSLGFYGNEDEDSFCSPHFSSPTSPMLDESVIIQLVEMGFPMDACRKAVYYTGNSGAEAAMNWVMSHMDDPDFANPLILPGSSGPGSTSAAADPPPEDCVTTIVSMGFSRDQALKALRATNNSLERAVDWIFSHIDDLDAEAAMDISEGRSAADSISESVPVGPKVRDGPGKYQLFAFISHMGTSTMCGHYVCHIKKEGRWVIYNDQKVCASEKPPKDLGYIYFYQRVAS
In short: as §1

USP54 = USP54 (UniProt Q70EL1)
In short: as §1

USP7 = USP7 (UniProt Q93009)
In short: as §1

USP8 = target: T5, USP8 (UniProt P40818)
T5 sequence (whole entry): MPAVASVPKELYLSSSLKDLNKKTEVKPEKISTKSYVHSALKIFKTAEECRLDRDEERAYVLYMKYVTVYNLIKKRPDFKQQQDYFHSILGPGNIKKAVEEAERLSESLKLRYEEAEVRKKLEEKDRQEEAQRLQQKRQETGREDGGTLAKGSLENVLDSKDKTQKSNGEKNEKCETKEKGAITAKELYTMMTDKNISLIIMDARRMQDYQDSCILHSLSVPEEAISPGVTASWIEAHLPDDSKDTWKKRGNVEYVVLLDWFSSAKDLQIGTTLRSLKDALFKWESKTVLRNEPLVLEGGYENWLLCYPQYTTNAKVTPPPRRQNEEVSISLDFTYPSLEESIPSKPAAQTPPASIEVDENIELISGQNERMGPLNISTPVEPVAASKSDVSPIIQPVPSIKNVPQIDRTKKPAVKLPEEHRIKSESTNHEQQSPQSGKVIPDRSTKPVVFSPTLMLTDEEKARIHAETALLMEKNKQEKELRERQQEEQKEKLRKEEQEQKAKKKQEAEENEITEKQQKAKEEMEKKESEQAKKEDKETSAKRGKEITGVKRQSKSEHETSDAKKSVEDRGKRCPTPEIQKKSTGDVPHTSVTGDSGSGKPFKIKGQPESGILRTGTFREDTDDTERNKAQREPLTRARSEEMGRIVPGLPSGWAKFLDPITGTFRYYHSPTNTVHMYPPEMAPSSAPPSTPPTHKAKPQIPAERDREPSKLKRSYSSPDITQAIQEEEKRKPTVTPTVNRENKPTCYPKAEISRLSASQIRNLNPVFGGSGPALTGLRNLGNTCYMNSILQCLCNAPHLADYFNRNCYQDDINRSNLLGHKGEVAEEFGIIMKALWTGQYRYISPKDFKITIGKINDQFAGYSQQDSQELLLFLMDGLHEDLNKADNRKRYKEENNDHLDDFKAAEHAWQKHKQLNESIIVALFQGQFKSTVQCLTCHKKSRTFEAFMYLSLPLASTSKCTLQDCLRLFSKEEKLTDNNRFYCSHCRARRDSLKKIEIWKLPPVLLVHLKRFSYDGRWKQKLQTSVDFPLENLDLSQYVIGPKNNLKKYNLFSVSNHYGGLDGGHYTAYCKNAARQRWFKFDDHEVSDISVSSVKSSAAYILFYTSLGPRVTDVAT
In short: as §1

USP9X = USP9X (UniProt Q93008)
In short: as §1

UniProt O00487 = target: UniProt O00487
In short: as §1

Measured: log2 ratio of Biotin-Ahx-Ub-VS probe labelling

Chain of USP46 (P62068 whole entry): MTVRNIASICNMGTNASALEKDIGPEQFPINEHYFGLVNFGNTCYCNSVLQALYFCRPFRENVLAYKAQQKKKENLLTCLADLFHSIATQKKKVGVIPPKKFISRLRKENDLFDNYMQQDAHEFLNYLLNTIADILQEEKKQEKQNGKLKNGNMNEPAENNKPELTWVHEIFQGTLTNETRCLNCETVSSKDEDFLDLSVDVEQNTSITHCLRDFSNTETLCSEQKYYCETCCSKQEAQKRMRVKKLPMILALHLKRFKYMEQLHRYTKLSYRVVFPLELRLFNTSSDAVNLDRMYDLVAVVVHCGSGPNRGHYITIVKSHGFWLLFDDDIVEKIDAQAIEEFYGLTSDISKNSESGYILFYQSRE
Chain of USP54 (Q70EL1 whole entry): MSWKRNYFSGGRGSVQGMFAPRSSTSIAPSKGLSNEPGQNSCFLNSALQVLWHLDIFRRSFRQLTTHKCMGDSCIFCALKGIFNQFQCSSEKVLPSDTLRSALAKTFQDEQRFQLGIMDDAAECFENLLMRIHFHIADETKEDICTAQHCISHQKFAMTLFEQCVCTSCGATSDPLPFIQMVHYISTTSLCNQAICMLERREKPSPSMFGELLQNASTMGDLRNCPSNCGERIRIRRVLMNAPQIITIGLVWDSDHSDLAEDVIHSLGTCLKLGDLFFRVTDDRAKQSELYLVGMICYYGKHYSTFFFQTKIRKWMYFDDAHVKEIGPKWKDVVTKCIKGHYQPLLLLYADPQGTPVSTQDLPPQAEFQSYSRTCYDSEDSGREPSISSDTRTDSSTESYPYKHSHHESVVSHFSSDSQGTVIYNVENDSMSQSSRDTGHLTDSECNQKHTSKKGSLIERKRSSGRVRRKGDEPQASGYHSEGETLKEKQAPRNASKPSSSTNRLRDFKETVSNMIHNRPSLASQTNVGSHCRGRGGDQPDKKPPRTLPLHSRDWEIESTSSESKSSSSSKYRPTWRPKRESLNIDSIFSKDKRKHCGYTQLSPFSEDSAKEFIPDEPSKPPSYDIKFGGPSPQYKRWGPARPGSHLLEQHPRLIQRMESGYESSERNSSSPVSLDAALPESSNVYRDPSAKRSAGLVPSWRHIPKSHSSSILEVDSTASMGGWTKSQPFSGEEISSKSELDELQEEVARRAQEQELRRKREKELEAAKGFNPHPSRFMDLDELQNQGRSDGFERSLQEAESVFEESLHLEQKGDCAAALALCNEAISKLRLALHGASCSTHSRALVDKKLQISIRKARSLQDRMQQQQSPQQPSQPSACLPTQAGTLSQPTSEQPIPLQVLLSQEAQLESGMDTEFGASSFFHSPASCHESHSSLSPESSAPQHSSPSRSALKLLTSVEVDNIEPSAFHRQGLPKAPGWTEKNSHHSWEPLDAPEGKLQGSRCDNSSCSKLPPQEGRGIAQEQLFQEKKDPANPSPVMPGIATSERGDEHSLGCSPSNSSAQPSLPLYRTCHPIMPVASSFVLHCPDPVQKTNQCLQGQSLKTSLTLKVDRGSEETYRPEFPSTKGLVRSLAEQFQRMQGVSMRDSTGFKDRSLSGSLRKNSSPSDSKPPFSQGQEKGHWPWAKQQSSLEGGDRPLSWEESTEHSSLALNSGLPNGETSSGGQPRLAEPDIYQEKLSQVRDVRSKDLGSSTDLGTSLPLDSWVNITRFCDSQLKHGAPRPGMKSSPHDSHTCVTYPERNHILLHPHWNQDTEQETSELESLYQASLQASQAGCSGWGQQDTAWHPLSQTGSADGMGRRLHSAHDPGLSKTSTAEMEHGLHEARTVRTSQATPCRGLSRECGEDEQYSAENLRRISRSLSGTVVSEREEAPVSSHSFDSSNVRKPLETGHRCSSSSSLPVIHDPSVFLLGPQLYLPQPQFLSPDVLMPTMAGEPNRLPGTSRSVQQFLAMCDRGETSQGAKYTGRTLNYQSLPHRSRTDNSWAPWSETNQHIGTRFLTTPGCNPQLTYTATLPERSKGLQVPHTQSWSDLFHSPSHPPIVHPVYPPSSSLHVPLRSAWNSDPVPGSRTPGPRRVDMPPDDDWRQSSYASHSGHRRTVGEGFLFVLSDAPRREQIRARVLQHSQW
Chain of USP7 (Q93009 whole entry, looked up): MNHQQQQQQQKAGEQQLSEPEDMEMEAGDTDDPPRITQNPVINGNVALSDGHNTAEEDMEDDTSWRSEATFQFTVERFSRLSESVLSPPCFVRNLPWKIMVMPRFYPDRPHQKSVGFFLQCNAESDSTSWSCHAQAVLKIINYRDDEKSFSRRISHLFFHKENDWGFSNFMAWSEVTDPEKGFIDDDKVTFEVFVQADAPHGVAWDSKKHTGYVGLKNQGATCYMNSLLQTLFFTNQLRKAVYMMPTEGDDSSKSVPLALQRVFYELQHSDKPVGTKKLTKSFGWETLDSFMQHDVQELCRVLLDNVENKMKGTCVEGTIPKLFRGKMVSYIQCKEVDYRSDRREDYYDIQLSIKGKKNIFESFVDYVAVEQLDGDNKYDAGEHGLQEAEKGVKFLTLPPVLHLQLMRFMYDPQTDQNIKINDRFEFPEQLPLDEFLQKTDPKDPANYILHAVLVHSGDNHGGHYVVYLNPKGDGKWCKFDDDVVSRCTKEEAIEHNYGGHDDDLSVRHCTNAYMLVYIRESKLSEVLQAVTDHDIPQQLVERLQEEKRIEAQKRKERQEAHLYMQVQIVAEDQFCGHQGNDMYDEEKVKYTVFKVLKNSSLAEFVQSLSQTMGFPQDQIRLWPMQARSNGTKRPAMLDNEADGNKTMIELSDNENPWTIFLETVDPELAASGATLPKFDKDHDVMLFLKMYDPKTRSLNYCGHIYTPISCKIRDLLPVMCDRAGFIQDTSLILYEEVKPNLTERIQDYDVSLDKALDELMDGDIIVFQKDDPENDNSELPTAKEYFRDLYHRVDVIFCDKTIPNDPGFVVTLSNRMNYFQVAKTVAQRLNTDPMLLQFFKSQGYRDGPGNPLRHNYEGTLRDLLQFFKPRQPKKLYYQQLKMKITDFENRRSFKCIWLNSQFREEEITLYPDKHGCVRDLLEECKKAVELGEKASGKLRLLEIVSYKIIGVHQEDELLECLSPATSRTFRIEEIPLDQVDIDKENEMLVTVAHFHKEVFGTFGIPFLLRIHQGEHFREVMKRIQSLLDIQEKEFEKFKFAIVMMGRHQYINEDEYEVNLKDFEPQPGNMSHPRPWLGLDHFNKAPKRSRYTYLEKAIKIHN
Chain of UniProt O00487 (O00487 whole entry): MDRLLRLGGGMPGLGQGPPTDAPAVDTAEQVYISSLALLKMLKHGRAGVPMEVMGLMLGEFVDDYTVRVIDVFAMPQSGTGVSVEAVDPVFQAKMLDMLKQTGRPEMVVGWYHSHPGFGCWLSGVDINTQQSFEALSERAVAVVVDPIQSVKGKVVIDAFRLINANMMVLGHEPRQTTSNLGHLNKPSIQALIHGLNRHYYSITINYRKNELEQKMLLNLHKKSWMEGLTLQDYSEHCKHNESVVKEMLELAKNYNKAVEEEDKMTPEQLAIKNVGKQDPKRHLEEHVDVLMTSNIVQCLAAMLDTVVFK

O=C(CCl)N1CCc2[nH]c3ccccc3c2C1
inactive: USP42 0.132 | USP46 -0.655 | USP47 -0.863 | USP48 -0.532 | USP5 -0.461 | USP54 -0.00488 | USP7 -0.511 | USP8 -0.774 | USP9X -0.846 | UniProt O00487 -0.243
